Results: publication PMC7862700, “An all-to-all approach to the identification of sequence-specific readers for epigenetic DNA modifications on cytosine”

Columns and labels:
Assay in all cases: DAPPL (digital affinity profiling via proximity ligation, sequencing); 10 mM Tris-HCl pH 7.5, 50 mM NaCl, 1 mM DTT, 4% glycerol, room temperature, 30 min; GST-TFs on glutathione beads, 16-mer random dsDNA library, 0.1% formaldehyde crosslink after washing; high values mean tight binding
[1] = target: T1, FLI1 (Homo sapiens, UniProt Q01543 1-452); conditions: protein: recombinant; tags: N-terminal GST; dsDNA, one strand shown
T1 sequence: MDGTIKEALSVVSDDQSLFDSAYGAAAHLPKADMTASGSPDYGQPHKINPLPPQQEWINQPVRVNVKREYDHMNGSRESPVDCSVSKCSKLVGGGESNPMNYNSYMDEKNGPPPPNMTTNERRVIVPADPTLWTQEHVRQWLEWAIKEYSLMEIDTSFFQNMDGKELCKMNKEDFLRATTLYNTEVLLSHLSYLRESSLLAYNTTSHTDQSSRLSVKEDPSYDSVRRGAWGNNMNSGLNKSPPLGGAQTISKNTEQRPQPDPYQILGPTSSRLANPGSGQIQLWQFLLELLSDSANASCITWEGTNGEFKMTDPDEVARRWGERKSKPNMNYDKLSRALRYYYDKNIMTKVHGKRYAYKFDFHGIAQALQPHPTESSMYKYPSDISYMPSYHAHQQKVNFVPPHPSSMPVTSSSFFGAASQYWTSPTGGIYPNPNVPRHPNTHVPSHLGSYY
In short: (§1)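 GST fusions of human transcription factors were expressed in yeast and captured with glutathione beads. Once given DNA barcodes and pooled alongside a tag-only sample, they were incubated for 30 min at room temperature with 200 nmole of a random double-stranded 16-mer DNA library in Tris/NaCl/DTT/glycerol buffer, then washed, crosslinked (0.1% formaldehyde), proximity-ligated, PCR-amplified and sequenced on an Illumina NextSeq500. The binding signal of each hexamer is its read frequency for a factor divided by its frequency for the tag-only sample.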

[2] = target: T2, ELK1 (Homo sapiens, UniProt P19419 1-428); conditions: protein: recombinant; tags: N-terminal GST; dsDNA, one strand shown
T2 sequence: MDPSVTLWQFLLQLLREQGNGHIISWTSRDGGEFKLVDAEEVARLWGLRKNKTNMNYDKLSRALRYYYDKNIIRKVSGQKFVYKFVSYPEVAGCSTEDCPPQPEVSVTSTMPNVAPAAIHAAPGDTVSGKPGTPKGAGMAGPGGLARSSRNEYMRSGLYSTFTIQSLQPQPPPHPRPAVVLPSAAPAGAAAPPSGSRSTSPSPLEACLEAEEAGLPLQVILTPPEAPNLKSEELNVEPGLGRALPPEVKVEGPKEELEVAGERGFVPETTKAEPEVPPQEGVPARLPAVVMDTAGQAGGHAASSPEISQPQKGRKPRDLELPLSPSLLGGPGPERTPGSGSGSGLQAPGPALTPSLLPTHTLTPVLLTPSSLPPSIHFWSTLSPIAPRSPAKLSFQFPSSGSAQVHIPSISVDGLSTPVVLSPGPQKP
In short: as §1

[3] = target: T3, GABPA (Homo sapiens, UniProt Q06546 1-454); conditions: protein: recombinant; tags: N-terminal GST; dsDNA, one strand shown
T3 sequence: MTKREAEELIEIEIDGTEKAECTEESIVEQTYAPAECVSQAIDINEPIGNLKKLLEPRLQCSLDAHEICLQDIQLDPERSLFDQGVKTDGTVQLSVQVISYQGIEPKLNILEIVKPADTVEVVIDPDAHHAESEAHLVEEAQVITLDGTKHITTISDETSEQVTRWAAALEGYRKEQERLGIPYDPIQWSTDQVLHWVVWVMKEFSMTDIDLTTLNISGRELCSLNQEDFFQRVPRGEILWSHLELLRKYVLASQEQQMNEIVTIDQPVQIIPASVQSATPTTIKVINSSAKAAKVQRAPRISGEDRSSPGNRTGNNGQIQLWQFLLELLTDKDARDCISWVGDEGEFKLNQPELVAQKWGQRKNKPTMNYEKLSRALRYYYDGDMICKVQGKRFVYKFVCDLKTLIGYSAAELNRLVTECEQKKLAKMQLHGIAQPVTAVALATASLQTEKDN
In short: as §1

[4] = target: T4, ERG (Homo sapiens, UniProt P11308 1-479); conditions: protein: recombinant; tags: N-terminal GST; dsDNA, one strand shown
T4 sequence: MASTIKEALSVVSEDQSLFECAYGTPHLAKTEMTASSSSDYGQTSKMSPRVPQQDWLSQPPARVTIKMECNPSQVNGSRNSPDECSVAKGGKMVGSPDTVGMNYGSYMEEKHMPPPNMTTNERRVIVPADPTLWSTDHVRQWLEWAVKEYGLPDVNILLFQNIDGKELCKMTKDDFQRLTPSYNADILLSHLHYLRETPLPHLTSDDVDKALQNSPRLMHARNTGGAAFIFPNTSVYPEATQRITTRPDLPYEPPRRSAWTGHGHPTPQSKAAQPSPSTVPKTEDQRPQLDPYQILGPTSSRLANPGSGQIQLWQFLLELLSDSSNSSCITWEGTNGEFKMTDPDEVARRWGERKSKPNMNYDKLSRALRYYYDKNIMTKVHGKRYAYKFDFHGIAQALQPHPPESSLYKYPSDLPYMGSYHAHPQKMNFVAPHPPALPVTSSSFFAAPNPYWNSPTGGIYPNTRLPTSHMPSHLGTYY
In short: as §1

[5] = target: ELF1 (Homo sapiens, UniProt P32519 1-619); conditions: protein: recombinant; tags: N-terminal GST; dsDNA, one strand shown
In short: as §1

[6] = target: T5, EHF (Homo sapiens, UniProt Q9NZC4 1-300); conditions: protein: recombinant; tags: N-terminal GST; dsDNA, one strand shown
T5 sequence: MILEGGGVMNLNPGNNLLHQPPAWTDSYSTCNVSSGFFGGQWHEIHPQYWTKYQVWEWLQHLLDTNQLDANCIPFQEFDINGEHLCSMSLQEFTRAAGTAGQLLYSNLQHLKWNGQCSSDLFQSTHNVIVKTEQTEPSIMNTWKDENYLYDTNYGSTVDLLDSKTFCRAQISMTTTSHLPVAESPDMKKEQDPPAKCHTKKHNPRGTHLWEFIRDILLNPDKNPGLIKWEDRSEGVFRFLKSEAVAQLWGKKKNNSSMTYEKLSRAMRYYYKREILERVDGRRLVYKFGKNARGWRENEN
In short: as §1

[7] = target: SPI1 (Homo sapiens, UniProt P17947 1-270); conditions: protein: recombinant; tags: N-terminal GST; dsDNA, one strand shown
In short: as §1

[8] = target: SPIB (Homo sapiens, UniProt Q01892 1-262); conditions: protein: recombinant; tags: N-terminal GST; dsDNA, one strand shown
In short: as §1

[9] = target: T6, ELK3 (Homo sapiens, UniProt P41970 1-407); conditions: protein: recombinant; tags: N-terminal GST; dsDNA, one strand shown
T6 sequence: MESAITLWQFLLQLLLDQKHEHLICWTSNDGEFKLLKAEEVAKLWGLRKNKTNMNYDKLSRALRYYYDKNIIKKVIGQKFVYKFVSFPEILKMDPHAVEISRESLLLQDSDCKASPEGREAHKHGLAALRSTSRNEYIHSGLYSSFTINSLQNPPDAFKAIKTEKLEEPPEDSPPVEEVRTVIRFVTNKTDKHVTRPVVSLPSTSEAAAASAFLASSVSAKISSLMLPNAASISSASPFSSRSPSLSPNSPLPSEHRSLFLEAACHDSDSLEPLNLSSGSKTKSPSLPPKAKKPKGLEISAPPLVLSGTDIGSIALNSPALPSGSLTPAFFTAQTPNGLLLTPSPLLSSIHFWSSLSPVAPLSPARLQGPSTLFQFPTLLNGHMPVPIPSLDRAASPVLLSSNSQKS
In short: as §1

[10] = target: T7, FEV (Homo sapiens, UniProt Q99581 1-238); conditions: protein: recombinant; tags: N-terminal GST; dsDNA, one strand shown
T7 sequence: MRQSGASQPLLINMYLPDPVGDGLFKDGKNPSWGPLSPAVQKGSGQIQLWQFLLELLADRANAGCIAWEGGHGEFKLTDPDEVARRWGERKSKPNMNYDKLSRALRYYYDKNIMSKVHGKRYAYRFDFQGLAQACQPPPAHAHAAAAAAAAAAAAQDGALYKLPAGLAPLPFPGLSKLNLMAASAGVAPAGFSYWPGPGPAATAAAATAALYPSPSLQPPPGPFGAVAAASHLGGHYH
In short: as §1

[11] = target: ETV5 (Homo sapiens, UniProt P41161 1-510); conditions: protein: recombinant; tags: N-terminal GST; dsDNA, one strand shown
In short: as §1

[12] = target: HSF1 (Homo sapiens, UniProt Q00613 1-529); conditions: protein: recombinant; tags: N-terminal GST; chain copies: 3; dsDNA, one strand shown
In short: as §1

[13] = target: T8, SPIC (Homo sapiens, UniProt Q8N5J4 1-248); conditions: protein: recombinant; tags: N-terminal GST; dsDNA, one strand shown
T8 sequence: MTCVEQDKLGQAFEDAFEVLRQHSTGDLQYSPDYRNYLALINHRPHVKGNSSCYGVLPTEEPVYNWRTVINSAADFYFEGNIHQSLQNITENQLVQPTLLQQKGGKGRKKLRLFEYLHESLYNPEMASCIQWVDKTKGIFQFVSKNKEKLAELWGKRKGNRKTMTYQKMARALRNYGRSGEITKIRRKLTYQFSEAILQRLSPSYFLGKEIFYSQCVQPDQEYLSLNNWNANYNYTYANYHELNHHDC
In short: as §1

[14] = target: ELF4 (Homo sapiens, UniProt Q99607 1-663); conditions: protein: recombinant; tags: N-terminal GST; dsDNA, one strand shown
In short: as §1

[15] = target: T9, ELK4 (Homo sapiens, UniProt P28324-2 1-405); conditions: protein: recombinant; tags: N-terminal GST; dsDNA, one strand shown
T9 sequence: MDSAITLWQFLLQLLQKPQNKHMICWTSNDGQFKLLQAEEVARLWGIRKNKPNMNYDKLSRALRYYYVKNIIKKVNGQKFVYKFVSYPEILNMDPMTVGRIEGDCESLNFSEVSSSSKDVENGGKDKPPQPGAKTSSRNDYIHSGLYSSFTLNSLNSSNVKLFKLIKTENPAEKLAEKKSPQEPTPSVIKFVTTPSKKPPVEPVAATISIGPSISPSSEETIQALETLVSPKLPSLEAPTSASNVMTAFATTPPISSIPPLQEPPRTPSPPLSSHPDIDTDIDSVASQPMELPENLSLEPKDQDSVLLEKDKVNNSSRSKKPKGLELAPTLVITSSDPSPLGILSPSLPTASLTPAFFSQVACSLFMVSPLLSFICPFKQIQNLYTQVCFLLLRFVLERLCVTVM
In short: as §1

[16] = target: T10, ETV2 (Homo sapiens, UniProt O00321 1-342); conditions: protein: recombinant; tags: N-terminal GST; dsDNA, one strand shown
T10 sequence: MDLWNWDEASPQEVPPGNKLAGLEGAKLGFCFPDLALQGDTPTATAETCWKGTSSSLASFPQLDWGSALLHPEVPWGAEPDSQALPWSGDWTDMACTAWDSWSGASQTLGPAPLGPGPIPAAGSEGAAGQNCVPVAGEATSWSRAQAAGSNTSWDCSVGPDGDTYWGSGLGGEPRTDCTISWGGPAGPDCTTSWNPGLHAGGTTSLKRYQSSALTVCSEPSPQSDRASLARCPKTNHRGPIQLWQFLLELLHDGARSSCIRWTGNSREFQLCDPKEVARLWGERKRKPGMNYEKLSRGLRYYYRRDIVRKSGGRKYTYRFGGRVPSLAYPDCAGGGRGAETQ
In short: as §1

[17] = target: T11, ELF3 (Homo sapiens, UniProt P78545 1-371); conditions: protein: recombinant; tags: N-terminal GST; dsDNA, one strand shown
T11 sequence: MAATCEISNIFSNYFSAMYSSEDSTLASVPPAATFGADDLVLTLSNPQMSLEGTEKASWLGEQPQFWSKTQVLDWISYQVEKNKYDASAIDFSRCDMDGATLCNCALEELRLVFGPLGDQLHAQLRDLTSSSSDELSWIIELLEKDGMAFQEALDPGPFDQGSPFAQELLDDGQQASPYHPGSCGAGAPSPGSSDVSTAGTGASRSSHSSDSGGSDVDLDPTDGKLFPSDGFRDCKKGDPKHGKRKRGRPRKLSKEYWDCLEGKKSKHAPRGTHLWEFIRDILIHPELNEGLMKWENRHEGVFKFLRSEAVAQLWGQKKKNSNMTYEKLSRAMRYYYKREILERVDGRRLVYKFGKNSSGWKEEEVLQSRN
In short: as §1

[18] = target: CRX (Homo sapiens, UniProt O43186 1-299); conditions: protein: recombinant; tags: N-terminal GST; dsDNA, one strand shown
In short: as §1

[19] = target: ETV1 (Homo sapiens, UniProt P50549 1-477); conditions: protein: recombinant; tags: N-terminal GST; dsDNA, one strand shown
In short: as §1

Chain of HSF1 (Q00613 whole entry): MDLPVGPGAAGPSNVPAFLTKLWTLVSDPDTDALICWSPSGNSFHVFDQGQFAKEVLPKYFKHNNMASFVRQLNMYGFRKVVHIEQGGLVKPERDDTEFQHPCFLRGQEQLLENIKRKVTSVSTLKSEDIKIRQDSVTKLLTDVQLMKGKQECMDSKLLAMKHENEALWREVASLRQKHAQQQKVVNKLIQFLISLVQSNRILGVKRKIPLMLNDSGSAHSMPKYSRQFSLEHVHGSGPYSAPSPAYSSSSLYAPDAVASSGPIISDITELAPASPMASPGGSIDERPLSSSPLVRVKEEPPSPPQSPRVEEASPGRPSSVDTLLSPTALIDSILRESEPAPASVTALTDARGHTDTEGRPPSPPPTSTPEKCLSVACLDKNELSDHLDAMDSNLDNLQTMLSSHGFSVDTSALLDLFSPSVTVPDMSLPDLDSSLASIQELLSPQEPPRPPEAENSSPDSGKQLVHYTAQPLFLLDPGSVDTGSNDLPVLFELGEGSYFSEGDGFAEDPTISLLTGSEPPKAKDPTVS
Chain of ETV1 (P50549 whole entry): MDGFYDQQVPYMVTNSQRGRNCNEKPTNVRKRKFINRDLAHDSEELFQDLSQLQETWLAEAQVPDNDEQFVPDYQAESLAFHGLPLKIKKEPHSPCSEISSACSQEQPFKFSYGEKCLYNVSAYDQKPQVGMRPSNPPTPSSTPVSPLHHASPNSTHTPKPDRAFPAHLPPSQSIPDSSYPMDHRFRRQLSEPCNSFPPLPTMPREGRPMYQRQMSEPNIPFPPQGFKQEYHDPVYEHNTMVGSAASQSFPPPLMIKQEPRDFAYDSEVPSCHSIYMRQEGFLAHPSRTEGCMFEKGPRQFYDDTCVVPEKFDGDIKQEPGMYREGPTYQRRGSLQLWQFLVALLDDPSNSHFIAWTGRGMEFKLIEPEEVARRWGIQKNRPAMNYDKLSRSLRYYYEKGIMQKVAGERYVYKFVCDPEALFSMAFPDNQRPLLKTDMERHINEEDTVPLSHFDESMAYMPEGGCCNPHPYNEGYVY
Chain of CRX (O43186 whole entry): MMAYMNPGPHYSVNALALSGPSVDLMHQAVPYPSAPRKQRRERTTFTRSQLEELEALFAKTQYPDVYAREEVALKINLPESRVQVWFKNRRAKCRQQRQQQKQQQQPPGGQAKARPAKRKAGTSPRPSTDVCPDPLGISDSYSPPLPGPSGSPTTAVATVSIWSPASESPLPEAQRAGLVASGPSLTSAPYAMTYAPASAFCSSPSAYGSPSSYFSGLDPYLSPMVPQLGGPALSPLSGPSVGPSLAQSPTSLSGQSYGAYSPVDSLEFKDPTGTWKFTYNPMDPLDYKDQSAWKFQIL
Chain of SPIB (Q01892 whole entry): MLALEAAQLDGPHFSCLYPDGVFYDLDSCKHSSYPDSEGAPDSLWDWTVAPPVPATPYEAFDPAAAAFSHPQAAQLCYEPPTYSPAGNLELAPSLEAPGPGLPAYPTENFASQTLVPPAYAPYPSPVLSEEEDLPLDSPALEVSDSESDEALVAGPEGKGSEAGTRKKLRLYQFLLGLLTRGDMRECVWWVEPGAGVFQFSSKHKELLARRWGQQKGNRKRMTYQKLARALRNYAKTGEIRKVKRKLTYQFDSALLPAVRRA
Chain of ETV5 (P41161 whole entry): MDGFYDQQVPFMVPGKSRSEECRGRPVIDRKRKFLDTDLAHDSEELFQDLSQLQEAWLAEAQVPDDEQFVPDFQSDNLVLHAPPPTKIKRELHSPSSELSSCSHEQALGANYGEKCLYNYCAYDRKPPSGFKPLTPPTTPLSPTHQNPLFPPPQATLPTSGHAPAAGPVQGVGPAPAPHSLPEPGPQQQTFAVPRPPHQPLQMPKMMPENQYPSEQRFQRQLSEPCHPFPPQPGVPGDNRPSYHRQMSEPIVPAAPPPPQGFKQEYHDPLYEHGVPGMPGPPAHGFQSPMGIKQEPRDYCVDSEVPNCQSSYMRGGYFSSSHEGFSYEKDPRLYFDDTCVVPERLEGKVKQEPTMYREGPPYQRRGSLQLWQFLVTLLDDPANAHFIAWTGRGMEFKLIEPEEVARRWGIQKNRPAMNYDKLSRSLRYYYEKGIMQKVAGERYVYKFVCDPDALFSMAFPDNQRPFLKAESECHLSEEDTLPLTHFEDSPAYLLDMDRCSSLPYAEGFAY
Chain of ELF1 (P32519 whole entry): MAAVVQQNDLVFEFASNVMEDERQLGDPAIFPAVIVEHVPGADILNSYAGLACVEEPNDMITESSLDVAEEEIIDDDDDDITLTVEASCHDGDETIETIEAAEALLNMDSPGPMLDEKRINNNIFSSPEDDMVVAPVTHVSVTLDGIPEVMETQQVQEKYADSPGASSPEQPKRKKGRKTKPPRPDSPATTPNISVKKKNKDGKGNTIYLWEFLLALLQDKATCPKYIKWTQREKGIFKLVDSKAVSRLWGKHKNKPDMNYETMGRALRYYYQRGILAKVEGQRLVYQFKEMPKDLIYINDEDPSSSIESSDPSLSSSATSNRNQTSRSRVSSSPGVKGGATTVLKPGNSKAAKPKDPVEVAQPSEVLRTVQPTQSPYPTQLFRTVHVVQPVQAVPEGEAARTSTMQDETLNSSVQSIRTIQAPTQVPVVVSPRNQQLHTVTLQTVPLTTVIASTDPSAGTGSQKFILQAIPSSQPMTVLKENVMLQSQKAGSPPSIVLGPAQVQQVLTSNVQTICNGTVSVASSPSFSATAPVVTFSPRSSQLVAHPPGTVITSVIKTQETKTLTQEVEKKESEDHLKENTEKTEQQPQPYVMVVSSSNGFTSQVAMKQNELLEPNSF
Chain of ELF4 (Q99607 whole entry): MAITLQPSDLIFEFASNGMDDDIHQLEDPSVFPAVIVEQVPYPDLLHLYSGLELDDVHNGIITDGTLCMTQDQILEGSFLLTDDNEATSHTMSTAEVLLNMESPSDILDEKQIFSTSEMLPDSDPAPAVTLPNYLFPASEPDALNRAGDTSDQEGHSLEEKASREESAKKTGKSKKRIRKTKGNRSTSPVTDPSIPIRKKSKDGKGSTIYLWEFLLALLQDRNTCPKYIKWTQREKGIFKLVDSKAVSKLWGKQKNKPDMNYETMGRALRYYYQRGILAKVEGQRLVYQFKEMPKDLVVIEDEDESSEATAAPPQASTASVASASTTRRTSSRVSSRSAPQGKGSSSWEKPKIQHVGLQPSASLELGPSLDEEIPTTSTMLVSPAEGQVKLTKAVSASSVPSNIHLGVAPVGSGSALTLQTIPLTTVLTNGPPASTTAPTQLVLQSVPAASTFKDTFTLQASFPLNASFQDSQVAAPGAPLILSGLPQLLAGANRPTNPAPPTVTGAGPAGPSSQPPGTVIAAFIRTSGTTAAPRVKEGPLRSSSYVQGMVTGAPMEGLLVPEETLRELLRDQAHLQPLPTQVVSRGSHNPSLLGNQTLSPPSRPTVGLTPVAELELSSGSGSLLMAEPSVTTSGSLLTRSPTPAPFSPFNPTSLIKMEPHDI

ATAAAT
binding signal [1]: 1.14 fold enrichment (6-mer frequency, TF over GST control) | binding signal [2]: 1.15 fold enrichment (6-mer frequency, TF over GST control) | binding signal [3]: 1.15 fold enrichment (6-mer frequency, TF over GST control) | binding signal [4]: 1.15 fold enrichment (6-mer frequency, TF over GST control) | binding signal [5]: 1.15 fold enrichment (6-mer frequency, TF over GST control) | binding signal [6]: 1.14 fold enrichment (6-mer frequency, TF over GST control) | binding signal [7]: 1.2 fold enrichment (6-mer frequency, TF over GST control) | binding signal [8]: 1.23 fold enrichment (6-mer frequency, TF over GST control) | binding signal [9]: 1.22 fold enrichment (6-mer frequency, TF over GST control) | binding signal [10]: 1.11 fold enrichment (6-mer frequency, TF over GST control) | binding signal [11]: 1.22 fold enrichment (6-mer frequency, TF over GST control) | binding signal [12]: 1.41 fold enrichment (6-mer frequency, TF over GST control) | binding signal [13]: 1.16 fold enrichment (6-mer frequency, TF over GST control) | binding signal [14]: 1.16 fold enrichment (6-mer frequency, TF over GST control) | binding signal [15]: 1.17 fold enrichment (6-mer frequency, TF over GST control) | binding signal [16]: 1.13 fold enrichment (6-mer frequency, TF over GST control) | binding signal [17]: 1.24 fold enrichment (6-mer frequency, TF over GST control) | binding signal [18]: 1.75 fold enrichment (6-mer frequency, TF over GST control) | binding signal [19]: 1.13 fold enrichment (6-mer frequency, TF over GST control)
